# The campaign covered roughly 71,000 compounds. About 1,800 (2.5%) were called active. Another 26% or so got no clear call; they are omitted. Calls follow the shape of the dose curve; as a rule, active = well fitted activation curve with a large enough effect in the signal ratio, with a control signal flat (not every such curve was filed as active); inconclusive = small, poorly fitted or top-dose-only effect, or effect the other way, or a change in a side signal; inactive = flat fitted curve, though single readings scatter; the % refers to the signal ratio. The list comes from a sample in which actives are over-represented; it also holds similar structures and randomly drawn compounds. Entries that show only a call come without a potency.
# Assay: Cell signaling CRE-BLA (Fsk stim)
# Settings: CHO CRE-bla reporter (cAMP response element driving beta-lactamase), forskolin EC10, beta-lactamase ratio; series mostly up to 38.2 µM
# Excerpt: NIH Molecular Libraries Screening Centers Network [MLSCN]
# NIH Chemical Genomics Center [NCGC]
# Assay Provider: Marshall W. Nirenberg, U.S. National heart lung & blood institute
# Memories persist for different lengths of time, from seconds or minutes to a lifetime. There are two kinds of memory: short-term memory (STM) and long-term memory (LTM). STM lasts for minutes to hours, which maybe mediated by modifications of molecules involved in synaptic functions. LTM lasts for days or longer, and may be due to the formation of new synapses or restructuring of existing synapses. LTM, but not STM, requires gene transcription and synthesis of proteins. CREB (cyclic-AMP Responsive Element Binding Protein) is one of the candidates plays an important role for enhancement of some types of LTM. CREB, a family of transcription factors, regulates the transcription of genes containing cAMP Responsive Elements (CRE). CRE is a nucleotide sequence often found in the promoter regions of genes that are binding sites for CREB.
# Using a beta-lactamase reporter-gene under control of cAMP responsive element, a cell-based assay [CellSensor(TM) CRE-bla CHO developed by Invitrogen Corp.] was used to measure forskolin-induced signaling. Library compounds were measured for their ability to modulate positively or negatively the action of EC10 NKH 477, a water soluble forskolin, on reporter gene activity. Compounds were screened in a titration series in 1536-well format. Positive and negative modulators were identified based on the AC50 values derived from the screening data.
# NCGC Assay Protocol Summary
# 2000 cells/5uL in Opti-MEM medium containing 0.5% dialyzed FBS, 0.1 mM NEAA, 1 mM sodium pyruvate and 10 mM HEPES was dispensed into 1536-well plates and cells were cultured at 37 degrees Celsius overnight. […] And then the plates were incubated at 37 degrees Celsius for 3 hours. 1 uL of CCF4-dye mixture was added to each well. After incubated at room temperature for 2 hours the plates were measured on an EnVision plate reader at Excitation 405nm, Emission1=460nm and Emission 2=530nm. The %Activity was determined from the ratio of 460nm/530nm.
# Keywords: NIH Roadmap, MLSCN, MLSMR, qHTS, NCGC, CRE, beta-lactamase reporter-gene assay.
# Potency is read from the fitted curve at half-maximal effect.
row,SMILES,Potency
1,COc1ccc(S(=O)(=O)NCc2ccc(C(=O)N3CCC4(CC3)OCCO4)cc2)cc1,inactive
2,N[C@H](Cc1o[nH]c(=O)c1Cl)C(=O)O,inactive
3,O=C(c1cc2nc(-c3ccccc3)cc(-c3ccccc3)n2n1)N1CCC2(CC1)OCCO2,2.51 µM (active)
4,C[C@@]1([C@@H](NP(=O)(c2ccccc2)c2ccccc2)c2ccccc2)C[C@H]1CCO,inactive
5,ClC(Cl)=C(Cl)C(Cl)=C(Cl)Cl,inactive
6,Cc1cc(-c2ccc(N)c(C)c2)ccc1N,inactive
7,CCC(=NCCCO)c1c(O)n(-c2ccc(OC)cc2)c(=O)[nH]c1=O,inactive
8,CCCCCCN=C(CC)c1c(O)n(CCCC)c(=O)[nH]c1=O,10 µM (active)
9,ClC(Cl)(Cl)c1ccccc1,inactive
10,O=C(c1cc(S(=O)(=O)N2CCOCC2)ccc1F)N1CCC2(CC1)OCCO2,inactive
